Laboratory results taken from a collection of fitness landscapes (doi:10.1016/j.celrep.2020.107928).
In all, about 81,000 sequences were measured (“one-hybrid fitness for binding parS DNA”: median about -0.17, highest 2% from about 0.51 on). Many of the other results were omitted from the sample, so the highest values are more common in it than they were.

B1: Caulobacter ParB omega fusion; a variant is named by its letters at X, in order, B8GW30 (parent)
chain: MESVVVGEPGMSEGRRGLGRGLSALLGEVDAAPAQAPGEQLGGSREAPIEILQRNPDQPRRTFREEDLEDLSNSIREKGVLQPILVRPSPDTAGEYQIVAGERAWRAAQRAGLKTVPIMVRELDDLAVLEIGIIENVQRADLNVLEEALSYKVLMEKFERTQENIAQTIGKSXSHVANXMRLLXLPDEVQSYLVSGELTAXHARAIAAAADPVALAKQIIEGGLSVRETEALARKAPNLSAGKSKGGRPPRVKDTDTQALESDLSSVLGLDVSIDHRGSTGTLTITYATLEQLDDLCNRLTRGI

Variants of: B1
Experiment: one-hybrid fitness for binding parS DNA (scaled: cognate 1, non-cognate 0); higher = stronger binding
Settings: with parS DNA site
How it was run: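 The reporter was HIS3, with the binding site 19 bp from the promoter, in E. coli USO used for bacterial one-hybrid selection of Caulobacter ParB libraries with four specificity codons randomised. Growth was on M9 lacking histidine, with 0.1 mM IPTG and 5 mM 3-AT, for 48 hours at 37°C. Illumina sequencing covered plasmids before and after selection; three replicate libraries were pooled and variants with under 10 reads dropped. A fitness score is the log change in variant-to-wild-type read ratio, rescaled to the cognate and non-cognate references.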

Variant | one-hybrid fitness for binding parS DNA
PKQP | ≤ 0.2
RNAD | ≤ 0.2
RNAS | 0.914
RNFN | 0.256
RNFD | ≤ 0.2
RNAH | ≤ 0.2
RNFS | 0.719
KHDT | ≤ 0.2
WNNG | ≤ 0.2
RVAR | ≤ 0.2
RVFT | 0.917
RVFY | 0.464
RVAF | 0.259
RVAT | 0.916
RVFM | 0.363
SPGM | ≤ 0.2
RMYK | ≤ 0.2
RMCC | 0.985
RMRD | ≤ 0.2
RMCR | ≤ 0.2
RMYF | 0.289
RMSN | 0.449
RMSC | 0.956
RMRC | 0.867
RMRH | 0.261

Variant | one-hybrid fitness for binding parS DNA
RMCF | 0.217
RMSP | 0.204
RMYC | 1.01
LSPY | ≤ 0.2
LVGR | ≤ 0.2
GTAK | ≤ 0.2
ELGD | ≤ 0.2
QSMI | ≤ 0.2
EQMT | ≤ 0.2
IWTC | ≤ 0.2
GPTP | ≤ 0.2
PHIN | ≤ 0.2
LTQT | ≤ 0.2
RDMK | ≤ 0.2
TFCT | ≤ 0.2
RMLC | 0.983
RMLL | ≤ 0.2
RMLR | ≤ 0.2
THQL | ≤ 0.2
RMYA | 0.651
DMYA | ≤ 0.2
RMRA | 0.765
RMEA | 0.495
NMRA | ≤ 0.2
QQDP | ≤ 0.2

Variant | one-hybrid fitness for binding parS DNA
GWES | ≤ 0.2
RSPG | 0.507
RPIG | ≤ 0.2
RCIG | 0.955
RDIG | ≤ 0.2
REIG | ≤ 0.2
RSIG | 0.822
PLWA | ≤ 0.2
FGAE | ≤ 0.2
KGTY | ≤ 0.2
VTTC | ≤ 0.2
MCDS | ≤ 0.2
TPPY | ≤ 0.2
HNSC | ≤ 0.2
RMGG | 0.993
RMDN | 0.375
RMYR | 0.225
RMDG | 0.917
RMHF | 0.269
RMYQ | 0.205
RMGH | ≤ 0.2
RMDH | ≤ 0.2
RMYG | 1.03
RMHG | 1.01
RMHM | 0.374

Variant | one-hybrid fitness for binding parS DNA
RMGN | 0.453
SGDY | ≤ 0.2
SKDT | ≤ 0.2
VGNC | ≤ 0.2
RNAF | ≤ 0.2
FYKS | ≤ 0.2
RLMI | ≤ 0.2
SYAC | ≤ 0.2
QDNF | ≤ 0.2
CRIC | ≤ 0.2
DYAR | ≤ 0.2
QGFS | ≤ 0.2
TIDG | ≤ 0.2
QNGG | ≤ 0.2
NVIK | ≤ 0.2
RMRF | 0.368
RMNM | 0.351
RMNG | 0.999
RMRL | ≤ 0.2
RMRG | 0.962
RMNR | ≤ 0.2
PVDG | ≤ 0.2
TFGE | ≤ 0.2
DQLH | ≤ 0.2
HHQA | ≤ 0.2

Variant | one-hybrid fitness for binding parS DNA
RSVS | 0.946
RSVP | ≤ 0.2
RCVH | ≤ 0.2
RSVN | 0.342
RCVS | 1.02
RPVS | ≤ 0.2
RDPY | ≤ 0.2
NTKG | ≤ 0.2
RMDC | 0.889
RMDM | 0.302
RMNE | ≤ 0.2
RMNN | 0.467
RMDK | ≤ 0.2
RMNC | 0.969
KILI | ≤ 0.2
PNVW | ≤ 0.2
STNR | ≤ 0.2
QRCN | ≤ 0.2
RTVR | ≤ 0.2
RTKC | 0.813
DTKC | ≤ 0.2
RTVC | 0.929
RTKK | ≤ 0.2
TIRR | ≤ 0.2
RNYV | ≤ 0.2

Variant | one-hybrid fitness for binding parS DNA
LASP | ≤ 0.2
DNAR | ≤ 0.2
QMYE | ≤ 0.2
RIAA | 0.62
DIAA | ≤ 0.2
NIAA | ≤ 0.2
RIFA | 0.529
PPGC | ≤ 0.2
WPHF | ≤ 0.2
EGPL | ≤ 0.2
RVNS | 0.915
RVDS | 0.974
RVDP | ≤ 0.2
RVDN | 0.371
RVND | ≤ 0.2
RVNN | 0.416
NYLV | ≤ 0.2
NSCK | ≤ 0.2
IGDM | ≤ 0.2
LLDM | ≤ 0.2
RKDA | 0.536
RKNA | 0.834
NKNA | ≤ 0.2
TAPI | ≤ 0.2
IGRG | ≤ 0.2

Variant | one-hybrid fitness for binding parS DNA
CPMT | ≤ 0.2
RIVY | 0.469
RLVY | 0.465
RTKY | 0.89
RCKY | 0.716
RTVY | 0.443
RPKY | ≤ 0.2
RKKY | 0.492
RLKY | 0.704
RIKY | 0.747
QPIK | ≤ 0.2
KIKS | ≤ 0.2
KKAL | ≤ 0.2
YKKT | ≤ 0.2
ALMT | ≤ 0.2
EPHL | ≤ 0.2
FFHG | ≤ 0.2
FQRT | ≤ 0.2
GLWL | ≤ 0.2
GYNP | ≤ 0.2
PKHV | ≤ 0.2
LGGC | ≤ 0.2
RSVY | 0.37
RRVY | 0.247
RHVY | 0.354

Variant | one-hybrid fitness for binding parS DNA
RFKY | 0.569
RRKY | 0.856
RFVY | 0.301
RHYY | 0.438
SFKY | ≤ 0.2
RSKY | 0.609
RHKY | 0.518
RDKY | ≤ 0.2
QMIF | ≤ 0.2
VKTF | ≤ 0.2
YLRV | ≤ 0.2
VMPR | ≤ 0.2
CRLW | ≤ 0.2
GEYT | ≤ 0.2
RAVY | 0.412
RAPY | ≤ 0.2
RMVY | 0.438
RMKY | 0.782
RAKY | 0.644
KEPT | ≤ 0.2
